# Experimental data published in PubChem BioAssay (NCI).
# About 83,000 compounds went through this panel and 20% of them were active in at least one assay; those are over-represented in the sample as a whole.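 Compound tested at a single concentration for 48 hours in 96-well plates; a percent growth value below 10 was scored as active.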 Active and inactive are the calls of the source.
# Test system: OVCAR-4 ovarian
# Experiment: NCI-60 one-dose screen, 48 h (100 = growth as untreated, 0 = no growth, -100 = all killed)
# Conditions: 10 µM
# Method: Growth inhibition of the OVCAR-4 human tumor cell line is measured as a screen for anti-cancer activity. Cells are grown in 96 well plates and exposed to the test compound for 48 hours. Compounds are tested at a single concentration, which is 10^-5 M for most compounds. The reported endpoint is percent growth (GI% or GIPRCNT), where numbers from 0 - 100% represent growth inhibition, and numbers from -100% - 0 represent cell death. For example, a value of 40 represents 60% growth inhibition. A value of 0 means no net growth occurred over the course of the experiment. A value of -40 indicates 40% of cells at the beginning of the experiment died by the end of the experiment. A value of -100 means all cells are dead at the end of the experiment.
# NCI-60 Human Tumor Cell Lines Screen was performed using the standard one-dose NCI protocol, which is described in more detail at https://dtp.cancer.gov/discovery_development/nci-60/default.htm.
# Compounds with GIPRCNT values below 10 were considered active. Activity score was based on GIPRCNT using the following formula: […]
# Score is 0 for GIPRCNT values of 100 or above, 50 for GIPRCNT values of 0, and 100 for GIPRCNT values of -100.
row,SMILES,growth
1,COc1ccccc1-n1cc(C#N)c(N)c1C(=O)c1ccc(Cl)cc1Cl,61% (inactive)
2,COc1cc(-c2nc3ccc(C)cc3[nH]2)ccc1OCc1nnc(-c2ccccc2Br)o1,80.7% (inactive)
3,Cc1ccc(-c2nc(C#N)c(S(=O)(=O)N3CCN(S(C)(=O)=O)CC3)o2)cc1,48.1% (inactive)
4,CC(C)(C)c1cc(/C=C2\S/C(=N/c3ncn[nH]3)NC2=O)cc(C(C)(C)C)c1O,33.8% (inactive)
5,Cc1ccc2c(c1)C(=O)/C(=C/c1ccc([N+](=O)[O-])cc1)S2,83.4% (inactive)
6,Cc1ccc2c(c1)C(=O)/C(=C/c1c[nH]c3ccccc13)S2,40.9% (inactive)
7,Nc1nnc(-c2c[nH]c3ncc(Br)cc23)c(-c2c[nH]c3ccc(Br)cc23)n1,47.7% (inactive)
8,Fc1ccc(-c2csc(Nc3cccc(Nc4nc(-c5ccc(F)cc5)cs4)c3)n2)cc1,55.7% (inactive)
9,COc1ccc(C2c3sc4ccc(C)cc4c3Oc3nc(N)nc(N)c32)cc1 (stereo not given),85.8% (inactive)
10,O=C(CN1CCN(c2ncnc3c2cnn3-c2ccccc2)CC1)Nc1ccc(Br)cc1,56.5% (inactive)
11,COc1ccc(C(=O)COc2ccc(NC(=O)Nc3ccccc3)cc2)cc1,87.2% (inactive)
12,CC1(C)CC(=O)C2=C(C1)N(Cc1ccc(C(=O)O)cc1)C1=C(C(=O)CC(C)(C)C1)C2c1ccc(Cl)cc1,99.5% (inactive)
13,COc1cc2oc(-c3cccc(C(=O)Nc4ccc(Cl)cc4)c3)cc(=O)c2c(OCCN)c1OC,-62.9% (active)
14,COC(=O)CNC(=O)COc1c(OC)c(OC)cc2oc(-c3cccc(C(=O)Nc4ccc(Cl)cc4)c3)cc(=O)c12,6.23% (active)
15,C#C[C@]1(O)CC[C@H]2[C@@H]3CC=C4c5sc(Nc6cc(C)cc(C)n6)nc5CC[C@]4(C)[C@H]3CC[C@@]21C,25.6% (inactive)
16,Cn1cc(-c2nnc(N)nc2-c2c[nH]c3ccc(F)cc23)c2cc(Br)cnc21,59.6% (inactive)
17,O=C(Nc1ccc(OCc2ccc(Cl)cc2)cc1)Nc1ccc(Cl)c(C(F)(F)F)c1,13.8% (inactive)
18,CCn1c(SCC(=O)Nc2ccc(-c3nc4ccccc4[nH]3)cc2)nc2ccccc2c1=O,-84.1% (active)
19,Cc1ccc2sc3c(c2c1)Oc1nc[nH]c(=O)c1C3c1cccc(F)c1 (stereo not given),91.7% (inactive)
20,O=C(Nc1ccc(Oc2ncnc3scc(Nc4n[nH]c(=S)s4)c23)cc1)C1(C(=O)Nc2cccc(C(F)(F)F)c2)CC1,108% (inactive)

row,SMILES,growth
1,CCOC(=O)c1ccc(NC(=O)CSC(CC(=O)c2sc(Nc3ccccn3)nc2C)c2ccccc2F)cc1 (stereo not given),41.1% (inactive)
2,COc1ccc(Cc2nn(CC(=O)N/N=C/c3ccc(Br)cc3)c(=O)c3c(C)noc23)cc1,-44% (active)
3,C#C[C@]1(O)CC[C@H]2[C@@H]3CC=C4c5sc(Nc6ccc(C(F)(F)F)cn6)nc5CC[C@]4(C)[C@H]3CC[C@@]21C,20% (inactive)
4,Cn1cc(-c2nc(N)nnc2-c2c[nH]c3ccccc23)c2cc(Br)cnc21,32.1% (inactive)
5,COc1ccc(OC)c(-n2cc(C#N)c(N)c2C(=O)c2ccc(Cl)cc2Cl)c1,86.2% (inactive)
6,O=C1S/C(=C\c2ccc([N+](=O)[O-])cc2)C(=O)N1CCN1CCCCC1,111% (inactive)
7,COc1ccc(-n2c(SCC(=O)NNS(=O)(=O)c3ccccc3)nc3ccc(Cl)cc3c2=O)cc1,98.2% (inactive)
8,O=C(c1ccc(Cl)cc1)C(c1c[nH]c2ccccc12)c1c[nH]c2ccccc12,7.15% (active)
9,Cn1cc(-c2nnc(N)nc2-c2c[nH]c3ccccc23)c2cc(Br)cnc21,46.5% (inactive)
10,COc1ccc(C2OC[C@@]3(C)C4CC[C@]5(C)C(CC=C6C7CC(C)(C)CC[C@]7(C(=O)O)CC[C@]65C)[C@@]4(C)C[C@@H](O)[C@@H]3O2)cc1 (stereo not given in full),86.9% (inactive)
11,O=C(CC(=O)Nc1ccc(Oc2ncnc3scc(Nc4n[nH]c(=S)s4)c23)cc1)Nc1ccc(Cl)cc1,90.2% (inactive)
12,COc1ccc(C(=O)COc2ccc(NC(=O)Nc3ccc(Cl)c(C(F)(F)F)c3)cc2)cc1,19% (inactive)
13,Cn1cc(-c2cc3nc(-c4c[nH]c5ccccc45)cc(N)n3n2)c2cc(Cl)ccc21,-73.8% (active)
14,COc1ccc2[nH]cc(-c3nc(N)nnc3-c3cn(C)c4ncc(Br)cc34)c2c1,37.4% (inactive)
15,O=C1NC(=S)S/C1=C\c1cn(-c2ccccc2)nc1-c1ccc([N+](=O)[O-])cc1,15% (inactive)
16,COc1ccc(C2c3sc4ccc(C)cc4c3Oc3nc[nH]c(=O)c32)cc1 (stereo not given),85.3% (inactive)
17,COc1cccc(C(=O)CSc2nc(-c3ccc(OCc4ccccc4)c(OC)c3)c(C#N)c(=O)[nH]2)c1,96.8% (inactive)
18,O=C(c1ccccc1)c1ccc2nc(-c3ccccc3Br)[nH]c2c1,-54.8% (active)
19,Cc1ccc(S(=O)(=O)N2CCN(S(=O)(=O)c3oc(-c4ccccc4)nc3C#N)CC2)cc1,71.8% (inactive)
20,C#CCOc1cc(N(CC)CC)ccc1C(C(=O)NC(C)(C)C)N(C(=O)C1CCc2cc(F)ccc2O1)c1ccc(F)cc1F (stereo not given),43.7% (inactive)
